Screening data (PubChem BioAssay)
Beta apoptosis – beta cell apoptosis inhibition | protection from apoptosis, % (concentration not given with the values) | 300,000 compounds, 0.8% hits | INS-1E cytokine-induced death, ATP luminescence, 48 h; percent of positive-control rescue, neutral wells zero | AID 435005;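 active = Every replicate reaches about 75%, or at least half do and their mean reaches it too, limit read from the data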;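 note: 0% = cytokine-treated negative control wells and 100% = positive control rescue; higher means more ATP so stronger rescue from cytokine killing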
PAX8 reporter – inhibitors of PAX8 transcriptional activity in RMG-I cells | 360,000 compounds, 1.2% hits | RMG-I TPO-luciferase reporter, SteadyGlo, 24 h | inhibition, % at 12.6 µM;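 active = mean replicate inhibition at least 60% with every replicate also reaching 60%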;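 note: luciferase light reporting Pax8 driven TPO promoter activity; plate controls were median of neutral control wells for no effect and mitoxantrone controls for full effect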
Gli-Sufu block – antagonists of Gli-Sufu signaling; inhibition, % at 5 µM; Sufu-KO-LIGHT fibroblasts, Gli luciferase reporter luminescence; 340,000 compounds, 0.74% hits;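 active = inhibition above about 55%, limit read from the data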;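 note: 0% = DMSO-treated cells and 100% = wells with medium but no cells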
CSC inhib – blocks cancer stem cells | cancer stem cell-like cells viability, luminescence | inhibition, % at 7.5 µM | 300,000 compounds, 1.1% hits | AID 2717; in the data active = inhibition above about 75%; tested in HMLE shEcad cells
Mdm2-MdmX inh – inhibitors of human Mdm2/MdmX interaction | O15151+Q00987 | SaOS-2 split-luciferase Mdm2/MdmX complementation, luminescence | inhibition, % at 8 µM | 330,000 compounds, 3% hits;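 active = inhibition of at least 50% at 8 µM in the primary screen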
Shn3 inh set2 – inhibitors of Schnurri-3 3'UTR reporter in osteoblasts; inhibition, % at 12.5 µM; Clone20 osteoblast Shn3 3'UTR firefly luciferase, 24 h; AID 588674; 360,000 compounds, 0.52% hits;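 active = mean inhibition of at least 75% with every replicate also reaching 75%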;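 note: 0% = median of neutral control wells and 100% = pilot-screen positive control compound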
* marks the source's active call; other numbers are inactive results; nt = no result given. An excerpt weighted towards active compounds, which were near 4% of everything screened.

SMILES	Beta apoptosis	PAX8 reporter	Gli-Sufu block	CSC inhib	Mdm2-MdmX inh	Shn3 inh set2
O=C1c2ccccc2-c2nnc(-c3ccc(F)cc3)cc21	2	-121	-115	48	-78	-26
CCCCn1c(NS(=O)(=O)c2ccccc2)c(S(=O)(=O)c2ccc(C)cc2)c2nc3ccccc3nc21	86*	5	11	37	nt	8
O=C1N/C(=C/c2ccc(N3CCOCC3)o2)C(=O)N1c1cccc(Cl)c1	33	4	-20	67	23	96*
C[C@@H]1CCCCO[C@@H](CN(C)Cc2ccc(C(F)(F)F)cc2)[C@@H](C)CN([C@@H](C)CO)C(=O)c2cc(NC(=O)Nc3ccc(F)cc3)ccc2O1	nt	55	nt	nt	nt	nt
Cc1cc(C(=O)Nc2cccc3c2O[C@@H](CN(C)C(=O)Nc2ccccc2)[C@@H](C)CN([C@H](C)CO)C3=O)n(C)n1	nt	-1	nt	nt	nt	nt
COc1cc2c(c(OC)c1OC)-c1ccc(NCc3ccccc3)c(=O)cc1C(NC(C)=O)CC2 (stereo not drawn)	nt	84*	nt	nt	nt	21
CCCN(C)C[C@H]1Oc2ncc(C#CCC(C)C)cc2C(=O)N([C@@H](C)CO)C[C@H]1C	nt	-18	nt	nt	nt	nt
CN1CCN(C(=O)C[C@@H]2CC[C@H]3[C@H](COc4ccc(NC(=O)C5CC5)cc4C(=O)N3C)O2)CC1	nt	-23	nt	nt	nt	nt
COc1ccc(C(=O)NNc2ccccc2)cc1	2	-13	1	131*	-8	2
O=C(Nc1ccccc1)N1N=C(c2ccc(F)cc2)CC1c1ccc(F)cc1 (stereo not drawn)	14	82*	8	5	36	2
C[C@H](O)C#Cc1ccc([C@@H]2[C@H](CO)N3CCCCN(C(=O)c4cccc(F)c4)C[C@@H]23)cc1	nt	-13	nt	nt	nt	nt
C=CCn1cnc2c(c1=O)c1nc3ccccc3nc1n2/N=C/c1ccccn1	nt	nt	7	nt	nt	-22
Cc1nn(-c2ccccc2)c(N)c1N=Nc1ccc(Cl)cc1	-2	-154	-93	79*	-123	-36
CC(C)(C)NCC(=Cc1ccccc1)C(=O)c1ccccc1	nt	74*	17	nt	nt	97*
C[C@H]1CN([C@@H](C)CO)C(=O)c2cc(NC(=O)NC3CCCCC3)ccc2O[C@@H]1CN(C)S(=O)(=O)c1ccccc1	nt	3	nt	nt	nt	nt
Cc1ccc(SCC(=O)NCCC2=CCCCC2)cc1	3	5	-4	5	-12	-29
COc1ccc(/C=C2\NC(=O)C(C=NCc3ccccc3)=C2O)cc1	nt	9	-11	54	11	12
CC(C)c1ccc(NC(=O)Nc2nc(C(N)COCc3ccccc3)cs2)cc1 (stereo not drawn)	nt	-6	nt	nt	nt	93*
CCOC(=O)c1c(C)[nH]c(C2=NNC(=Nc3ccccc3OC)SC2)c1C	10	74*	-70	-2	-35	-25
CC(Oc1ccc(Cl)cc1Cl)c1nc(-c2ccc(NC(=O)c3cccnc3)cc2)no1 (stereo not drawn)	101*	nt	21	20	17	67
O=c1cc(-c2ccccc2)nc2c(-c3ccccc3)c(C(F)(F)F)[nH]n12	nt	4	3	90*	17	14
C[C@@H]1CN([C@@H](C)CO)C(=O)Cc2cc(NC(=O)Nc3ccc(C(F)(F)F)cc3)ccc2O[C@H]1CN(C)Cc1ccc2c(c1)OCO2	nt	80*	nt	nt	nt	nt
CCOc1ccc(Nc2nc(NCC3CCCO3)c3ccccc3n2)cc1 (stereo not drawn)	52	22	71*	-15	28	69
COc1ccc(/C(C)=N/Nc2nc(C)cc(-c3ccccc3)n2)cc1	83*	-10	9	5	32	53
CN1CCN(S(=O)(=O)c2cccc(C(=O)Nc3cc(C(F)(F)F)ccc3N3CCCCC3)c2)CC1	18	-14	12	87*	25	16
SMILES	Beta apoptosis	PAX8 reporter	Gli-Sufu block	CSC inhib	Mdm2-MdmX inh	Shn3 inh set2
COc1cccc(C#Cc2cnc3c(c2)C(=O)N([C@H](C)CO)C[C@H](C)[C@@H](CN(C)C)O3)c1	nt	-2	nt	nt	nt	nt
CCOc1ccc(NS(=O)(=O)c2cc(C(=O)NCCN3CCOCC3)ccc2C)cc1	-1	-11	2	nt	23	92*
Cc1ccc(Cn2c(C)c3cnn(CC(=O)NC4CCCC4)c(=O)c3c2C)cc1	-1	-83	-14	-11	-18	-22
C[C@@H]1CN([C@H](C)CO)C(=O)c2cc(NC(=O)CCN3CCOCC3)ccc2O[C@@H]1CN(C)Cc1ccc2c(c1)OCO2	nt	-25	nt	nt	nt	nt
C[C@H](CO)N1C[C@H](C)[C@H](CN(C)S(=O)(=O)c2ccc(Cl)cc2)OCCCC[C@H](C)Oc2ccc(NS(=O)(=O)c3ccccc3)cc2C1=O	nt	72*	nt	nt	nt	nt
O=S(=O)(Nc1cc(Sc2cccc3cccnc23)c(O)c2ccccc12)c1ccc(F)cc1	102*	102*	96*	119*	nt	nt
Cc1noc(C)c1NC(=O)Nc1ccc2c(c1)CC(=O)N([C@@H](C)CO)C[C@H](C)[C@@H](CN(C)Cc1ccc(C(=O)Nc3ccccc3N)cc1)O2	nt	7	nt	nt	nt	nt
C[C@@H](O)C#Cc1ccc([C@@H]2[C@@H](CO)N3CCCCN(CC4CC4)C[C@H]23)cc1	nt	-19	nt	nt	nt	nt
C[C@@H]1CN([C@H](C)CO)C(=O)c2cc(NS(=O)(=O)c3cccs3)ccc2O[C@@H](C)CCCCO[C@@H]1CN(C)Cc1ccc(C(F)(F)F)cc1	nt	94*	nt	nt	nt	nt
O=C1c2ccccc2C(=O)C1c1ccnc2ccccc12	35	nt	-37	15	45	43
C[C@@H]1CN([C@@H](C)CO)S(=O)(=O)c2ccc(C3=CCCC3)cc2O[C@H]1CN(C)C(=O)Cc1ccncc1	nt	2	nt	nt	nt	nt
CS(=O)(=O)Nc1cccc(-c2cc(NC=O)c3ncc(-c4ccc(F)cc4)n3c2)c1	nt	81*	nt	nt	nt	48
CN(C)C(=O)c1cccc(-c2ccc3c(c2)[C@@H]2[C@@H](CCN2C(=O)c2ccccc2F)[C@@H](CO)N3)c1	nt	-4	nt	nt	nt	nt
CC(C)Cn1c(O)c(/C=C2\C=NN=C2c2ccccc2)sc1=S	-7	8	15	90*	35	49
N#C[C@H]1[C@H](c2ccc(C#CC3CCCCC3)cc2)[C@@H](CO)N1S(=O)(=O)c1ccccc1	nt	68*	nt	nt	nt	nt
CC(=O)N(C)C[C@H]1Oc2cc(C#Cc3ccc(F)cc3)ccc2S(=O)(=O)N([C@@H](C)CO)C[C@H]1C	nt	2	nt	nt	nt	nt
O=C(c1cc2c(s1)CCCC2)N1CCN(Cc2ccc3c(c2)OCO3)CC1	-6	nt	-4	nt	30	13
